Data as given in the supplement of paper PMC10849652.
Targets with a hit are over-represented here; the source holds about 8,800 in all. About 0.5% of all pairs of compound and target were hits.

Legend:
Test in all cases: log2 fold change, soluble protein after heating vs DMSO (PISA); higher = thermal stabilisation; K562 lysate, 10 uM; active = over 0.2 and 3.5 SD of the protein, either way, in both replicates (recomputed)
ibrutinib = compound: C=CC(=O)N1CCC[C@@H](n2nc(-c3ccc(Oc4ccccc4)cc3)c3c(N)ncnc32)C1 [ibrutinib]
Method in brief: (§1)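 K562 pellets were dounce-homogenised in PBS pH 7.4 containing 1 mM MgCl2, and the crude extract, at 1 mg/mL protein, was exposed to 10 μM compound for 30 min. Aliquots were heated for 3 min across 48°C-58°C, pooled, brought to 0.5% NP-40 at 4°C and spun at 21,000xg for 90 min, with the supernatant taken as soluble protein. TMTpro 16plex LC-MS/MS with equalised channel sums quantified that protein. Values are log-two fold changes in thermal stability relative to solvent controls, taken from duplicates.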

[1] = compound: CC(=O)c1cnc2ccc(-c3cc(Cl)c(O)c(Cl)c3)nc2c1N[C@H]1CC[C@H](CN(C)C)CC1
Method in brief: as §1

ralimetinib = compound: CC(C)(C)Cn1c(N)nc2ccc(-c3[nH]c(C(C)(C)C)nc3-c3ccc(F)cc3)nc21 [ralimetinib]
Method in brief: as §1

[2] = compound: CC(C)(O)CC(=O)NCCn1ccc2ncnc(Nc3ccc(Oc4cccc(C(F)(F)F)c4)c(Cl)c3)c21
Method in brief: as §1

[3] = compound: CC(C)C1=C2N=C(C=C(N2N=C1)NCC3=CC=CC=C3)NCCCCCCN
Method in brief: as §1

[4] = compound: CC1=C(C(CC(=O)N1)C2=CC=C(C=C2)C(F)(F)F)C(=O)NC3=C(C=C4C(=C3)C=NN4)F
Method in brief: as §1

[5] = compound: CC1=C(C2=C(C=C1)C(=O)C3=CC=CC=C3N2CCCN)C
Method in brief: as §1

[6] = compound: CC1=C(C=C(C=C1)NC(=O)C2=CC(=CC=C2)C(C)(C)C#N)NC3=CC4=C(C=C3)N=CN(C4=O)C
Method in brief: as §1

[7] = compound: CC1=C(C=C(C=C1)NC(=O)C2=CC(=CC=C2)N(C)C)NC(=O)C3=CC=C(C=C3)O
Method in brief: as §1

[8] = compound: CC1=CC=C(C=C1)SC2=C3C=C(SC3=CN=C2)C(=O)N
Method in brief: as §1

Measured: log2 fold change

USE1 (UniProt Q9NZ43)
inactive: ibrutinib -0.039 | [1] -0.026 | ralimetinib -0.095 | [2] -0.102 | [3] -0.086 | [4] 0.024 | [5] -0.025 | [6] -0.007 | [7] 0.007 | [8] 0.027

VARS (UniProt P26640)
inactive: ibrutinib 0.015 | [1] -0.003 | ralimetinib 0.042 | [2] 0.018 | [3] 0.032 | [4] 0.006 | [5] -0.047 | [6] 0.001 | [7] 0.041 | [8] 0.035

VRK1 (UniProt Q99986)
inactive: ibrutinib 0.008 | [1] 0.035 | ralimetinib 0.122 | [2] 0.005 | [3] -0.008 | [4] -0.013 | [5] 0.007 | [6] -0.015 | [7] 0.018 | [8] 0.003

VPS35L (UniProt Q7Z3J2)
inactive: ibrutinib 0.011 | [1] 0.023 | ralimetinib -0.003 | [2] -0.032 | [3] 0.003 | [4] 0.007 | [5] 0.018 | [6] -0.021 | [7] 0.009 | [8] -0.005

USP3 (UniProt Q9Y6I4)
inactive: ibrutinib 0.01 | [1] 0.048 | ralimetinib 0.042 | [2] -0.027 | [3] 0.014 | [4] 0.024 | [5] 0.011 | [6] -0.014 | [7] 0.016 | [8] -0.025

WDR6 (UniProt Q9NNW5)
inactive: ibrutinib 0.008 | [1] 0.008 | ralimetinib 0.018 | [2] -0.017 | [3] -0.032 | [4] -0.012 | [5] -0.019 | [6] 0.011 | [7] 0.022 | [8] 0.017

VANGL1 (UniProt Q8TAA9)
Sequence of UniProt Q8TAA9 (Q8TAA9 whole entry, looked up): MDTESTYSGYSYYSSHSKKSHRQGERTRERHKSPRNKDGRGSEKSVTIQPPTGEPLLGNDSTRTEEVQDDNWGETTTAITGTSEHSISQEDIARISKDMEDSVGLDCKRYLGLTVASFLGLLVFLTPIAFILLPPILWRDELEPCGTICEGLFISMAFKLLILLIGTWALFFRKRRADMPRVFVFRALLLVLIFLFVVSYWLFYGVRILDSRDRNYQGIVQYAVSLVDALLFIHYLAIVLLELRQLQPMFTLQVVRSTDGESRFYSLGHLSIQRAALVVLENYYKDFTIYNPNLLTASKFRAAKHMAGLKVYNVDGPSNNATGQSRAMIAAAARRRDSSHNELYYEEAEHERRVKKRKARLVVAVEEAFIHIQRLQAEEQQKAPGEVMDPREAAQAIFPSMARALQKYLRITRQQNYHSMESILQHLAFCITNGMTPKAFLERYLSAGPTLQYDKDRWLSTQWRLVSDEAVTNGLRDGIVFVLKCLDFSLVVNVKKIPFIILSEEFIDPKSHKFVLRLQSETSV
active: ralimetinib -0.317
inactive: ibrutinib 0.08 | [1] -0.041 | [2] 0.183 | [3] 0.037 | [4] 0.007 | [5] -0.109 | [6] -0.062 | [7] -0.066 | [8] 0.007

YDJC (UniProt A8MPS7)
inactive: ibrutinib 0.024 | [1] 0.023 | ralimetinib -0.015 | [2] -0.064 | [3] -0.028 | [4] 0.052 | [5] -0.034 | [6] 0.011 | [7] 0.022 | [8] 0.021

ZC2HC1A (UniProt Q96GY0)
inactive: ibrutinib -0.029 | [1] -0.006 | ralimetinib 0.037 | [2] -0.056 | [3] -0.038 | [4] -0.016 | [5] -0.076 | [6] 0.045 | [7] -0.003 | [8] 0.006

ZNF318 (UniProt Q5VUA4)
Sequence of UniProt Q5VUA4 (Q5VUA4 whole entry, looked up): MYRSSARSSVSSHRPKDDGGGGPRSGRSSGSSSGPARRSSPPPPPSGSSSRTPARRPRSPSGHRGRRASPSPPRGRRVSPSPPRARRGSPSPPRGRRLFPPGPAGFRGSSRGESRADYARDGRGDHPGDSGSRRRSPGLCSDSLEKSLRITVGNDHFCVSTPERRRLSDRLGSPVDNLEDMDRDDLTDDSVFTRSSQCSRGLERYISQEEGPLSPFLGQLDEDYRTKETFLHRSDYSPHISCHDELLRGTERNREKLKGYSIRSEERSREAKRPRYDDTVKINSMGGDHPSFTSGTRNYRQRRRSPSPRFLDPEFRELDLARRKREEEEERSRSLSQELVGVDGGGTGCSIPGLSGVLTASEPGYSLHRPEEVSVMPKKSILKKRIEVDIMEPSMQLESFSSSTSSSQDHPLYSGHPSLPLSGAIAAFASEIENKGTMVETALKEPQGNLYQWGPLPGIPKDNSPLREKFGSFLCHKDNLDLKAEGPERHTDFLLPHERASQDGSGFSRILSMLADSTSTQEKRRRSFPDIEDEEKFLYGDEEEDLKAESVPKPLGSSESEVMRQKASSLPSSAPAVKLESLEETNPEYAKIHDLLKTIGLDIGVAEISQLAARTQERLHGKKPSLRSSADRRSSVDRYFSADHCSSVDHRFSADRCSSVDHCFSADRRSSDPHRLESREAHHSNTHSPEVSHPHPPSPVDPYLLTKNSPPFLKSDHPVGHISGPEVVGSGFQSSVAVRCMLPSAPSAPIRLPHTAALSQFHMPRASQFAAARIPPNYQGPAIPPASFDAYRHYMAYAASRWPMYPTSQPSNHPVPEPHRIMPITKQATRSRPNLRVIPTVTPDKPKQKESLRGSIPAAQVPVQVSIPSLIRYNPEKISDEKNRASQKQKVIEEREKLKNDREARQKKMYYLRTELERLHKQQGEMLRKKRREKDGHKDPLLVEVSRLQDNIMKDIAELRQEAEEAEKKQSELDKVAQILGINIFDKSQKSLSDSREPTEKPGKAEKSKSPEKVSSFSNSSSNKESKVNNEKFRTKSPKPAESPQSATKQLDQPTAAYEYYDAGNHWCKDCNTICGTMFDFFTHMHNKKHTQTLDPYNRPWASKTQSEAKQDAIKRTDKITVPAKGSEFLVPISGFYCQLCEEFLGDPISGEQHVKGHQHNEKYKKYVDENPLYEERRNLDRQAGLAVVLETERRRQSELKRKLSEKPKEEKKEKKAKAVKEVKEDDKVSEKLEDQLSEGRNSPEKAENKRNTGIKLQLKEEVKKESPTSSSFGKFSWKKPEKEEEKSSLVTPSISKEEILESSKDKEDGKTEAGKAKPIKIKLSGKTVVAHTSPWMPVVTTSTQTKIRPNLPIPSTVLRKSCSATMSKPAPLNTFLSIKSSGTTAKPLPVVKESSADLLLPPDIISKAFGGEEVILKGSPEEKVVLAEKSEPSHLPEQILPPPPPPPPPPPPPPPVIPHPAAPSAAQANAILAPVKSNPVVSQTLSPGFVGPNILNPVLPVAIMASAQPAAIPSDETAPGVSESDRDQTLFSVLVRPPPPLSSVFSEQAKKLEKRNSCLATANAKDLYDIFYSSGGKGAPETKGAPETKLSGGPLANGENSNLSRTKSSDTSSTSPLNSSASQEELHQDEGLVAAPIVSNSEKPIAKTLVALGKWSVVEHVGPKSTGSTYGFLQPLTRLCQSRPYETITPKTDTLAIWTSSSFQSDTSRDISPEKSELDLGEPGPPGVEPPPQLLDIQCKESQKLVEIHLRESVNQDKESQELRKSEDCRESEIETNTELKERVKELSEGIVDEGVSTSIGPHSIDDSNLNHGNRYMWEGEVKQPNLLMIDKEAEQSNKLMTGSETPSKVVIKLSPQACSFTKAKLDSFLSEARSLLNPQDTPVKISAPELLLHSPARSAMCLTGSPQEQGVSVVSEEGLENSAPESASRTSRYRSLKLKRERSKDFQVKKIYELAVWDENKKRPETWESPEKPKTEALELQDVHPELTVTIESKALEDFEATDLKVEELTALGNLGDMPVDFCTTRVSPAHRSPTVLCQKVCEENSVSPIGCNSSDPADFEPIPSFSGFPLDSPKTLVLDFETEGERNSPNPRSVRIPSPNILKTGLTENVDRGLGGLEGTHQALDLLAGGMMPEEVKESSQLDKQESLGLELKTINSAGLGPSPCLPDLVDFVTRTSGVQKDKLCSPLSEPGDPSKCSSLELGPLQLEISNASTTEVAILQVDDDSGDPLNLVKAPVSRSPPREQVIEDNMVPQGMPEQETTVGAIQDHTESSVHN
inactive: ibrutinib 0.022 | [1] -0.043 | ralimetinib 0.029 | [2] -0.06 | [3] 0.014 | [4] 0.023 | [5] 0.038 | [6] -0.036 | [7] 0.046 | [8] 0.083

ZC3H11A (UniProt O75152)
inactive: ibrutinib 0.025 | [1] -0.1 | ralimetinib 0.019 | [2] -0.034 | [3] 0.025 | [4] 0.084 | [5] -0.016 | [6] 0.041 | [7] 0.041 | [8] -0.096

VCPIP1 (UniProt Q96JH7)
inactive: ibrutinib 0.002 | [1] 0.01 | ralimetinib 0.009 | [2] 0.011 | [3] -0.029 | [4] -0.021 | [5] -0.05 | [6] -0.007 | [7] 0.048 | [8] -0.017

WEE1 (UniProt P30291)
inactive: ibrutinib -0.028 | [1] 0.139 | ralimetinib -0.017 | [2] -0.062 | [3] -0.031 | [4] -0.032 | [5] -0.012 | [6] 0.023 | [7] -0.105 | [8] -0.038

UXT isoform 2 (UniProt Q9UBK9)
Sequence of UniProt Q9UBK9 (Q9UBK9 whole entry, looked up): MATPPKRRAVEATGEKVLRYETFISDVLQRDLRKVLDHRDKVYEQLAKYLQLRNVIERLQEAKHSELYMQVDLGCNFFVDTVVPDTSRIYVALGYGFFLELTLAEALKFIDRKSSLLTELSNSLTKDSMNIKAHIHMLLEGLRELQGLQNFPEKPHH
inactive: ibrutinib -0.078 | [1] -0.018 | ralimetinib -0.063 | [2] -0.075 | [3] 0.006 | [4] -0.035 | [5] -0.091 | [6] 0 | [7] -0.015 | [8] -0.032

ZMYM4 (UniProt Q5VZL5)
inactive: ibrutinib -0.079 | [1] -0.004 | ralimetinib 0.055 | [2] -0.025 | [3] 0.051 | [4] 0.026 | [5] -0.089 | [6] -0.011 | [7] -0.012 | [8] -0.001

USP9X (UniProt Q93008)
inactive: ibrutinib -0.003 | [1] 0.001 | ralimetinib 0.025 | [2] -0.024 | [3] -0.032 | [4] -0.008 | [5] 0.009 | [6] -0.021 | [7] 0.043 | [8] 0.011

ZFPM1 (UniProt Q8IX07)
inactive: ibrutinib 0.004 | [1] -0.034 | ralimetinib 0.013 | [2] -0.067 | [3] 0.02 | [4] 0.01 | [5] 0.003 | [6] 0.033 | [7] 0 | [8] -0.026

XPNPEP1 isoform 3 (UniProt Q9NQW7)
inactive: ibrutinib 0.012 | [1] -0.007 | ralimetinib 0.017 | [2] -0.026 | [3] -0.009 | [4] 0.007 | [5] -0.026 | [6] -0.025 | [7] -0.005 | [8] 0.002

ZDHHC18 (UniProt Q9NUE0)
inactive: ibrutinib -0.103 | [1] 0.057 | ralimetinib 0.093 | [2] -0.017 | [3] -0.137 | [4] 0.019 | [5] 0.209 | [6] -0.022 | [7] 0.073 | [8] -0.01

XPOT (UniProt O43592)
inactive: ibrutinib -0.012 | [1] 0.009 | ralimetinib 0.006 | [2] -0.038 | [3] -0.014 | [4] 0 | [5] 0.013 | [6] 0.016 | [7] 0.007 | [8] 0.018

WDR20 isoform 7 (UniProt Q8TBZ3)
inactive: ibrutinib 0.003 | [1] -0.001 | ralimetinib 0.088 | [2] -0.023 | [3] -0.019 | [4] 0.087 | [5] 0.044 | [6] 0.058 | [7] -0.003 | [8] 0.014

XPO1 (UniProt O14980)
Sequence of UniProt O14980 (O14980 whole entry, looked up): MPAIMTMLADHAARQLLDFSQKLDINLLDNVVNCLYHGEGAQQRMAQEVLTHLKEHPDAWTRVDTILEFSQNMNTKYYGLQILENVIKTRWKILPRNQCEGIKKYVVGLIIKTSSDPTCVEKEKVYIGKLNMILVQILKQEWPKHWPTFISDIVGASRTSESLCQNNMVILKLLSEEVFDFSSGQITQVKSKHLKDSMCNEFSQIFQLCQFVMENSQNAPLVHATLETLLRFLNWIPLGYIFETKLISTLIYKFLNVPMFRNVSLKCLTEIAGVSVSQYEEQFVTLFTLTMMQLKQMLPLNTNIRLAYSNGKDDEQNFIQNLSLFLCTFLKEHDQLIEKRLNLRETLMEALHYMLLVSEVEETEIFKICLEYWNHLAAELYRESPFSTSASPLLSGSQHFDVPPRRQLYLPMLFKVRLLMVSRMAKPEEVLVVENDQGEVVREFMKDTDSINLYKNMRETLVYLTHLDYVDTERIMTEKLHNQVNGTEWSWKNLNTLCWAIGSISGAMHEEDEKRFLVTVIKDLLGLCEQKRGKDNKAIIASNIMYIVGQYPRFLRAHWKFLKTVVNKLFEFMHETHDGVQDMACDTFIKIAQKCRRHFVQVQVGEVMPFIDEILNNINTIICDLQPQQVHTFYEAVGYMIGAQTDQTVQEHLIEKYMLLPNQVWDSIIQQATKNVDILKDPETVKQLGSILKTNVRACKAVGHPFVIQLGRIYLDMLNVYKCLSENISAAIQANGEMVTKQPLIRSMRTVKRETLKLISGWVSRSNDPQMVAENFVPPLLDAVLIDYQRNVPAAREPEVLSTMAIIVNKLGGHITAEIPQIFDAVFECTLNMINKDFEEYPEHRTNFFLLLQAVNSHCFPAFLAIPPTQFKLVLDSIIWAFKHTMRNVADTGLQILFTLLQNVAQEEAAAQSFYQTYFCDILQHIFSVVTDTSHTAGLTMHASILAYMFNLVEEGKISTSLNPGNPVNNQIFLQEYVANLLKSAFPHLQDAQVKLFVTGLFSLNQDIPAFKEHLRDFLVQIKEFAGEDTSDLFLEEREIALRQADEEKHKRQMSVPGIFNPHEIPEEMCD
inactive: ibrutinib -0.01 | [1] 0.008 | ralimetinib 0.029 | [2] -0.037 | [3] -0.01 | [4] -0.007 | [5] 0.035 | [6] -0.004 | [7] 0.02 | [8] 0.019

ZNF598 isoform 3 (UniProt Q86UK7)
inactive: ibrutinib 0.032 | [1] -0.007 | ralimetinib -0.001 | [2] -0.017 | [3] 0.013 | [4] 0.019 | [5] 0.005 | [6] -0.001 | [7] -0.004 | [8] 0

WDR62 isoform 4 (UniProt O43379)
inactive: ibrutinib -0.023 | [1] 0.027 | ralimetinib 0.013 | [2] -0.051 | [3] -0.007 | [4] 0.033 | [5] -0.016 | [6] 0.023 | [7] -0.002 | [8] -0.029

VPS33A (UniProt Q96AX1)
inactive: ibrutinib 0.024 | [1] -0.01 | ralimetinib 0.039 | [2] 0.005 | [3] -0.003 | [4] 0.008 | [5] 0.013 | [6] 0.013 | [7] 0.043 | [8] -0.032

WDHD1 (UniProt O75717)
inactive: ibrutinib 0.024 | [1] -0.002 | ralimetinib 0.005 | [2] -0.01 | [3] -0.027 | [4] 0.007 | [5] -0.002 | [6] -0.002 | [7] 0.016 | [8] -0.005

ZC3H13 (UniProt Q5T200)
inactive: ibrutinib 0.046 | [1] 0.009 | ralimetinib -0.003 | [2] -0.072 | [3] 0.058 | [4] -0.101 | [5] 0.046 | [6] 0.08 | [7] -0.01 | [8] -0.022

ZNF845 (UniProt Q96IR2)
Sequence of UniProt Q96IR2 (Q96IR2 whole entry, looked up): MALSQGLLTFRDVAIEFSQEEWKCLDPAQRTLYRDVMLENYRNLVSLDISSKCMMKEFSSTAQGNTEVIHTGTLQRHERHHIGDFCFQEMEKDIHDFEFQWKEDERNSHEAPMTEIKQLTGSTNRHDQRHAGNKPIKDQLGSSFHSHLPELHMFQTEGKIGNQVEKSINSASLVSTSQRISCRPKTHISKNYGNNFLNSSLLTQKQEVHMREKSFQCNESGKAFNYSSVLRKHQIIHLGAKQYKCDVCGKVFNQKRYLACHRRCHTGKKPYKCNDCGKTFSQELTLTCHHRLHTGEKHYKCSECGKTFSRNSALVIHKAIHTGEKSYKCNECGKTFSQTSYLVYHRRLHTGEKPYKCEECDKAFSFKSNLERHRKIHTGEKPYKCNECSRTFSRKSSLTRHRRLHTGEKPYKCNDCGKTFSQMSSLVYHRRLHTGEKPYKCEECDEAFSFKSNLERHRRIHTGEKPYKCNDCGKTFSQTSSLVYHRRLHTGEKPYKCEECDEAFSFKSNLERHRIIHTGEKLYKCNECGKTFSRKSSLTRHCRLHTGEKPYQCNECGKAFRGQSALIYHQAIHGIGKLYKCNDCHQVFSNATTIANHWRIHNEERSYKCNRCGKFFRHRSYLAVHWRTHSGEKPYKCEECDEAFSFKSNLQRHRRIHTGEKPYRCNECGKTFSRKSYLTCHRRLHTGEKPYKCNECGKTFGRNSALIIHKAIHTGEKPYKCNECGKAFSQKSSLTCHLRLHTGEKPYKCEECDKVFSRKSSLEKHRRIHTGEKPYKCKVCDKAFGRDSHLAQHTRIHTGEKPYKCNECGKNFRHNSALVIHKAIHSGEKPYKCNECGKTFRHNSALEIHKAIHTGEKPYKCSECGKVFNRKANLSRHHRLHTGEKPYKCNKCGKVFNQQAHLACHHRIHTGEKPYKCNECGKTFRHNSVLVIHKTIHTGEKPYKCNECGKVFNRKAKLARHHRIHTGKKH
inactive: ibrutinib 0.087 | [1] -0.039 | ralimetinib 0.093 | [2] 0 | [3] -0.061 | [4] -0.047 | [5] 0.072 | [6] 0.005 | [7] -0.012 | [8] -0.109

VAMP2 (UniProt P63027)
inactive: ibrutinib -0.039 | [1] -0.027 | ralimetinib 0.002 | [2] -0.006 | [3] -0.036 | [4] -0.069 | [5] -0.01 | [6] -0.048 | [7] 0.047 | [8] 0.035

VPS41 (UniProt P49754)
inactive: ibrutinib -0.019 | [1] 0.007 | ralimetinib 0.015 | [2] 0.016 | [3] 0.003 | [4] 0.024 | [5] 0.014 | [6] 0.005 | [7] 0.047 | [8] 0.013
